# Measurements published in PubChem BioAssay AID1259343 (VanderVen Lab, College of Veterinary Medicine, Cornell …, 2017).
# About 2,900 (47%) of roughly 6,200 compounds were called active. So high a share suggests a set chosen from earlier hits. This is one part of the list. Unmarked numbers belong to inactive results. No stated cut-off is given here; in the data, active means inhibition above about 50%; inactive means the rest.
# Experiment: Mycobacterium tuberculosis growth inhibition, primary screen (AID 1259343)
# Details: inhibition: at 10 µM, active compounds read high; outcome: 10 uM
row,Compound,inhibition
1,Cc1cc(NC(=O)Cc2ccccc2)n(-c2nc(C)c(C)c(=O)[nH]2)n1,99.4% (active)
2,CCCOC(=O)c1ccc(NCN2C(=O)c3ccccc3C2=O)cc1,93.9% (active)
3,CCCc1ccc(C(O)c2ncc(-c3ccccc3C)[nH]2)cc1 (stereo not drawn),78% (active)
4,COc1ccc(OCCSc2nnnn2-c2ccc(OC)cc2)cc1,-17.4%
5,O=C(NCc1ccccc1)c1coc(Br)c1,41.6%
6,CC(C)(Cc1c[nH]c2ccc(Cl)cc12)NCCOc1ccccc1OCC1CC1,46.8%
7,Cc1ccc2c(c1)C1CN(C)CCC1N2C(=O)NCC1CCCC1 (stereo not drawn),45.5%
8,CC(=O)N1CCC(NS(=O)(=O)c2ccc3c(c2)CCCC3)CC1,86.8% (active)
9,COc1cc(C(=O)NC2CCOc3ccccc32)cc2c1OCCO2 (stereo not drawn),41.9%
10,O=C(Nc1ccsc1C(=O)O)c1ccc(Br)cc1,82.5% (active)
11,CCc1csc(NC(=O)C2=NOC(c3ccccc3)C2)n1 (stereo not drawn),64% (active)
12,Cn1c(CNC(=O)Cc2c(Cl)cccc2Cl)n[nH]c1=S,8.23%
13,O=C(NC(=S)NC1CCCCCCC1)c1ccco1,63.9% (active)
14,O=C(NNC(=O)c1cc2cc(Cl)ccc2o1)c1cnccn1,101% (active)
15,CC(=O)C1=C(C(F)(F)F)N(C)C(=S)N(C)C1c1ccccc1 (stereo not drawn),70% (active)
16,CC(=O)NC1CCN(Cc2nc(-c3cccc(Oc4ccccc4)c3)oc2C)C1 (stereo not drawn),24.9%
17,Cn1c2c(c3cc(-c4cccc5c4CCNC5)ccc31)CCCC2=O,10.9%
18,CC1CCN(C(=O)CCc2nc(-c3ccc(F)cc3)no2)CC1,87.9% (active)
19,CCc1ccc(N2C(=O)C3N=NN(Cc4ccccc4)C3C2=O)cc1 (stereo not drawn),93.5% (active)
20,NC(=NC1C2CC3CC(C2)CC1C3)Nc1ccc(I)cc1 (stereo not drawn),42.8%
21,COc1cccc(C2c3c(oc4cc(C)c(C)cc4c3=O)C(=O)N2c2nccs2)c1OC (stereo not drawn),-18.6%
22,Clc1ccccc1Cc1noc(CN2CCN(Cc3ccccc3)CC2)n1,51.2% (active)
23,CC(=NNC(=S)NC(C)C)c1cccs1,104% (active)

row,Compound,inhibition
1,Cc1cc(OCC(=O)NCc2ccc(-c3ccc(Br)cc3)o2)no1,56.9% (active)
2,Cc1oc2cc(OC(C)C)ccc2c(=O)c1Oc1ccccc1,8.96%
3,C=C(C)COc1cccc(C(=O)NCc2noc(C3CCCC3)n2)c1,38.4%
4,CCCC1CCCN(C(=O)c2cc3ccccc3cc2O)CC1 (stereo not drawn),23.5%
5,CCOC(C)c1nc(CSc2ncnc3c2cnn3C)cs1 (stereo not drawn),40%
6,Cc1c(/C=C/c2ccc(Br)cc2F)n[nH]c(=O)c1C#N,67% (active)
7,Cc1ccc(S(=O)(=O)Nc2nc(-c3ccc(F)c(F)c3)cs2)cc1,80.1% (active)
8,CCOC(=O)C1(CCc2ccccc2)CCCN(Cc2cccn2-c2ncccn2)C1 (stereo not drawn),13%
9,O=C(Cc1cc(-c2cc3ccccc3o2)on1)Nc1ccon1,18.9%
10,CN(C)C=NC1=NN(c2ccccc2)CC1,-0.55%
11,Clc1cc(CNCC2COc3ccccc3O2)cc2c1OCCO2 (stereo not drawn),11.4%
12,CCc1ccc(/C=C/c2nc3ccccc3[nH]c2=O)cc1,26.4%
13,Cc1ccc(C)c(N=Nc2c(C)[nH]c3ccccc23)c1,81.8% (active)
14,CC(=O)Nc1cccc(CNc2ccc(Br)cn2)c1,2.55%
15,CCC(C(=O)c1ccc2ncccc2c1)c1ccccc1 (stereo not drawn),58.2% (active)
16,NC(=O)c1ccc(CSCc2cccc(F)c2)cc1,19.5%
17,O=S(=O)(Nc1ccc(F)c(F)c1F)c1ccc(Cl)c2ncccc12,63% (active)
18,CCc1cc(=O)[nH]c(-n2nc(C)cc2NC(=O)c2cc(=O)c3ccccc3o2)n1,34.9%
19,CC(C)(C)c1cc(C(c2ccncc2)N2CCOCC2)cc(C(C)(C)C)c1O (stereo not drawn),94.5% (active)
20,CC(=O)c1cccc(CN2CCC(C(=O)Nc3ccc(Oc4ccccc4F)cc3)CC2)c1,inactive
21,CCCCCNC(=O)C1CCN(C(=O)c2oc3ccc(Cl)cc3c2C)CC1,29.4%
22,N#CC(=CC(Br)=Cc1ccccc1)c1nc(-c2ccccc2)cs1,82.4% (active)
23,COc1ccc2c(=O)c3c(=O)n(-c4ccccc4)c(C4CCCCC4)nc3oc2c1,-17.1%

row,Compound,inhibition
1,c1ccc2c(c1)C(=NC1CCCCC1)NC2=NC1CCCCC1,62.3% (active)
2,Cc1cccc(C(=O)Nc2cc(C3CC3)nn2-c2nc(C)cc(=O)[nH]2)c1,100% (active)
3,O=C1N=c2ccccc2=C1N=Nc1c(O)[nH]c2c(Cl)cc(Cl)cc12,80% (active)
4,CCC1c2ccsc2CCN1CC(=O)Nc1ccccc1C#N (stereo not drawn),39.9%
5,CC(=O)c1cccc(CN2CCC(C(=O)Nc3ccc(-c4cccc(C)c4)cc3)CC2)c1,86.5% (active)
6,CC1CN(C(=O)CN2CCc3sccc3C2c2cccc(F)c2)CCN1C(=O)Nc1ccc([N+](=O)[O-])cc1 (stereo not drawn),-36.2%
7,O=C(Nc1ccc(-c2cccc(F)c2)cc1)C1CCCN(C(=O)C2CCOCC2)C1 (stereo not drawn),76.7% (active)
8,C=CCN(C(=O)c1cccc(OC)c1)c1nc2ccccc2s1,-37.8%
9,O=C1c2ccc([N+](=O)[O-])cc2C(=O)N1CNc1ccc2c(c1)oc1ccccc12,86.3% (active)
10,c1cn(-c2ccc(Oc3ccc4c(C5CC5)noc4n3)cc2)cn1,33.5%
11,COc1ccc(NC(=O)C(C)CS(=O)(=O)c2ccc(Br)cc2)cc1F (stereo not drawn),61.1% (active)
12,O=C(C1CCCC1)N1CCc2c([nH]c3ccccc23)C1c1cc(F)ccc1F (stereo not drawn),24.3%
13,Cc1ccc(C)c(Nc2nc(-c3ccc([N+](=O)[O-])cc3)cs2)c1,15.3%
14,COc1ccccc1CNC(=O)C1(S(=O)(=O)c2ccc(Cl)cc2)CCCC1,2.93%
15,O=S(=O)(c1ccc(Cl)cc1)N1CCCC2CCCCC21 (stereo not drawn),23.9%
16,O=C(NN=Cc1ccco1)c1cc(-c2ccc(Cl)cc2)n[nH]1,43.3%
17,O=c1[nH]c(NCCO)nc2c1C1(CCCC1)Cc1ccccc1-2,3.77%
18,Cc1cccc2sc(N(Cc3ccccc3)C(=O)c3ccno3)nc12,35.8%
19,CC1=C(C#N)C(C(F)(F)F)(C(F)(F)F)N=C(C2CCCCC2)N1,11.3%
20,CC(C)CNc1nnnc2c1sc1nc(N3CCOCC3)c3c(c12)CCCC3,-4.41%
21,CCC(C)c1ccc(NC(=O)CNc2ccc(F)c(C(=O)OC)c2)cc1 (stereo not drawn),-5.36%
22,CC(O)c1cccc(OCc2ccc(S(=O)(=O)C(F)F)cc2)c1 (stereo not drawn),88.2% (active)
